Experimental data from PubChem BioAssay (NCI).
This is part of a sample that, as a whole, favours compounds with a hit. Of some 79,000 tested, about 15% had one in any assay. The source made the active and inactive calls. Cut-off read from the data, not from the text of the source: active = growth inhibition above about 70%; inactive = the rest.

Key:
[1] = NCI Yeast Anticancer Drug Screen. Data for the rad52 strain (AID 147);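 note: 0% = growth of vehicle-treated control cultures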; details: S. cerevisiae rad52 mutant growth inhibition, stronger effect = higher value
In short: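 The repair-mutant yeast strain was incubated with compounds, then growth was read and inhibition derived relative to vehicle.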

[2] = NCI Yeast Anticancer Drug Screen. Data for the wt1 strain (AID 149);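 note: 0% = growth of vehicle-treated wt1 cultures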; details: S. cerevisiae wt1 strain (SPY 50644) growth inhibition, stronger effect = higher value
In short: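 wt1 yeast, compound-treated; % growth inhibition vs vehicle control.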

[3] = NCI Yeast Anticancer Drug Screen. Data for the rad50EPP+ strain (AID 151);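 note: 0% = growth of vehicle-treated control cultures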; details: S. cerevisiae rad50 mutant strain, stronger effect = higher value
In short: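 Vehicle-normalised growth inhibition; rad50EPP+ yeast strain, altered in DNA damage repair, compound-treated.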

[4] = NCI Yeast Anticancer Drug Screen. Data for the mgt1 strain (AID 153); details: S. cerevisiae mgt1 mutant growth inhibition, stronger effect = higher value
In short: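 Vehicle-normalized growth inhibition is determined in mgt1 yeast, a strain selected for a defined alteration in DNA repair or cell cycle control.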

[5] = NCI Yeast Anticancer Drug Screen. Data for the mec2-1 strain (AID 157); details: S. cerevisiae mec2-1 strain, stronger effect = higher value
In short: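 Mutant yeast (mec2-1) grown with compound; growth inhibition relative to vehicle control reported.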

[6] = NCI Yeast Anticancer Drug Screen. Data for the rad14 strain (AID 159);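 note: 0% = growth of vehicle-treated control cultures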; details: S. cerevisiae rad14 strain growth inhibition, stronger effect = higher value
In short: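 Test compounds were applied to a repair-deficient yeast strain. Its growth was then compared with that of cultures given vehicle alone, and inhibition was expressed relative to those controls.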

[7] = NCI Yeast Anticancer Drug Screen. Data for the sgs1 mgt1 strain (AID 161);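 note: 0% = growth of cultures given vehicle only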; details: S. cerevisiae sgs1 mgt1 strain, stronger effect = higher value
In short: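 Yeast cells carrying a defined DNA-repair defect were exposed to test compounds. Growth inhibition was measured relative to vehicle-treated controls.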

[8] = NCI Yeast Anticancer Drug Screen. Data for the CLN2oe strain (AID 163);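 note: 0% = growth of vehicle-only control cultures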; details: S. cerevisiae CLN2oe strain, stronger effect = higher value
In short: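 Compounds are applied to yeast harbouring a defined cell-cycle control change; reduced growth compared with vehicle-treated controls gives the value.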

[9] = NCI Yeast Anticancer Drug Screen. Data for the bub3 strain (AID 167); details: S. cerevisiae bub3 mutant strain, stronger effect = higher value
In short: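 Yeast carrying a defined mutation is treated with each compound, and growth is compared with that of vehicle-exposed cells to give inhibition.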

[10] = NCI Yeast Anticancer Drug Screen. Data for the wt2 strain (AID 169);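 note: 0% = growth of vehicle-treated yeast cultures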; details: S. cerevisiae wt2 strain growth inhibition, stronger effect = higher value
In short: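 Against vehicle-treated controls, the growth of yeast exposed to each compound was compared, and the inhibition was recorded.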

[11] = NCI Yeast Anticancer Drug Screen. Data for the mlh1 strain (AID 171);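 note: 0% = growth of vehicle-treated control cultures of the same strain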; details: S. cerevisiae mlh1 strain growth inhibition, stronger effect = higher value
In short: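 Measured: yeast growth. Reference: vehicle-treated controls. Organism: strain with a defined alteration affecting DNA damage repair or cell cycle control, treated with compound.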

[12] = NCI Yeast Anticancer Drug Screen. Data for the sgs1 strain (AID 173);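 note: 0% = growth of vehicle-only control cultures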; details: S. cerevisiae sgs1 mutant, stronger effect = higher value
In short: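 Each compound was added to cultures of the altered yeast strain. Growth was recorded, and inhibition was derived by comparison with vehicle controls.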

[13] = NCI Yeast Anticancer Drug Screen. Data for the mlh1 rad18 strain (AID 175); details: S. cerevisiae mlh1 rad18 strain growth inhibition, stronger effect = higher value
In short: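 Genetically defined yeast (DNA repair-deficient) exposed to compounds; growth inhibition determined relative to vehicle.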

[14] = NCI Yeast Anticancer Drug Screen. Data for the rad18 strain (AID 177); details: S. cerevisiae rad18 mutant growth inhibition, stronger effect = higher value
In short: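 Vehicle-treated cultures served as the baseline for scoring compound-induced growth inhibition in DNA-repair-mutant yeast.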

[15] = NCI Yeast Anticancer Drug Screen. Data for the rad50 strain (AID 155);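 note: 0% = growth of vehicle-only cultures of the same strain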; details: S. cerevisiae rad50 strain growth inhibition, stronger effect = higher value
In short: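 Genetically altered yeast (DNA repair pathway); compound treatment; growth inhibition vs vehicle ctrl.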

[16] = NCI Yeast Anticancer Drug Screen. Data for the cln2 rad14 strain (AID 165);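 note: 0% = growth equal to vehicle treated cultures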; details: S. cerevisiae cln2 rad14 strain, stronger effect = higher value
In short: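 Readout is yeast growth inhibition versus vehicle-treated controls, using a strain with cln2 and rad14 alterations exposed to compound.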

[17] = at 5.0 µM (retest, dose inferred, filed as 0.5)
[18] = at 50.0 µM (retest, dose inferred, filed as 5.0)

Measured: growth inhibition

COC(=O)C(=O)CC(=O)c1cccc(OC)c1
inactive: [1]; at 1.2 µM -9% | [1]; at 3.7 µM -10% | [1]; at 11.0 µM -5% | [1]; at 33.0 µM 10% | [1]; at 100.0 µM 17% | [2]; at 1.2 µM 1% | [2]; at 3.7 µM 9% | [2]; at 11.0 µM 24% | [2]; at 33.0 µM 28% | [2]; at 100.0 µM 39% | [3]; at 1.2 µM -10% | [3]; at 3.7 µM -23% | [3]; at 11.0 µM -7% | [3]; at 33.0 µM 32% | [3]; at 100.0 µM 26% | [4]; at 1.2 µM -1% | [4]; at 3.7 µM -4% | [4]; at 11.0 µM 2% | [4]; at 33.0 µM 14% | [4]; at 100.0 µM 40% | [5]; at 1.2 µM 0% | [5]; at 3.7 µM 1% | [5]; [17] -44% | [5]; at 11.0 µM 4% | [5]; at 33.0 µM 10% | [5]; [18] -15% | [5]; at 50.0 µM 18.6% | [5]; at 100.0 µM 16% | [6]; at 1.2 µM -8% | [6]; at 3.7 µM 7% | [6]; at 11.0 µM 33% | [6]; at 33.0 µM 67% | [7]; [17] -58% | [7]; [18] 24% | [7]; at 50.0 µM 0.4% | [8]; at 1.2 µM -6% | [8]; at 3.7 µM -3% | [8]; at 11.0 µM -1% | [8]; at 33.0 µM 1% | [8]; at 100.0 µM 10% | [9]; at 1.2 µM -4% | [9]; at 3.7 µM -4% | [9]; [17] -67% | [9]; at 11.0 µM -5% | [9]; at 33.0 µM 2% | [9]; [18] 12% | [9]; at 50.0 µM -7.55% | [9]; at 100.0 µM 22% | [10]; at 1.2 µM -5% | [10]; at 3.7 µM 9% | [10]; at 11.0 µM 27% | [11]; at 1.2 µM -11% | [11]; at 3.7 µM -5% | [11]; at 11.0 µM -3% | [11]; at 33.0 µM 39% | [11]; at 100.0 µM 64% | [12]; at 1.2 µM -16% | [12]; at 3.7 µM -6% | [12]; at 11.0 µM 8% | [12]; at 33.0 µM 49% | [13]; [17] -143% | [13]; [18] -19% | [13]; at 50.0 µM 49.6% | [14]; at 1.2 µM -6% | [14]; at 3.7 µM -2% | [14]; at 11.0 µM -1% | [14]; at 33.0 µM 6% | [14]; at 100.0 µM 19%
active: [6]; at 100.0 µM 94% | [10]; at 33.0 µM 71% | [10]; at 100.0 µM 92% | [12]; at 100.0 µM 82%

O=C1C(=C2CCCC2)CCC1CN1CCCCC1 (stereo not given)
inactive: [1]; at 1.2 µM 3% | [1]; at 3.7 µM 16% | [1]; at 11.0 µM 20% | [1]; at 33.0 µM 64% | [2]; at 1.2 µM 6% | [2]; at 3.7 µM 12% | [2]; at 11.0 µM 27% | [2]; at 33.0 µM 30% | [3]; at 1.2 µM 28% | [3]; at 3.7 µM 36% | [3]; at 11.0 µM 48% | [15]; at 1.2 µM 2% | [15]; at 3.7 µM 8% | [15]; [17] -3% | [15]; at 11.0 µM 9% | [15]; at 33.0 µM 60% | [15]; [18] 57% | [5]; at 1.2 µM -7% | [5]; at 3.7 µM -12% | [5]; [17] 6% | [5]; at 11.0 µM 9% | [5]; [18] 60% | [5]; at 50.0 µM 68.7% | [6]; at 1.2 µM 10% | [6]; at 3.7 µM 10% | [6]; at 11.0 µM 29% | [6]; at 33.0 µM 57% | [7]; [17] 9% | [7]; [18] 57% | [7]; at 50.0 µM 58.9% | [8]; at 1.2 µM -16% | [8]; at 3.7 µM 11% | [8]; at 11.0 µM -1% | [8]; at 33.0 µM 40% | [16]; [17] 4% | [16]; [18] 14% | [16]; at 50.0 µM 43.5% | [9]; at 1.2 µM 8% | [9]; at 3.7 µM 10% | [9]; [17] -21% | [9]; at 11.0 µM 18% | [9]; at 50.0 µM 55.6% | [10]; at 1.2 µM -17% | [10]; at 3.7 µM 2% | [10]; at 11.0 µM 11% | [10]; at 33.0 µM 68% | [11]; at 1.2 µM 0% | [11]; at 3.7 µM 0% | [11]; at 11.0 µM 13% | [12]; at 1.2 µM 34% | [12]; at 3.7 µM 30% | [12]; at 11.0 µM 63% | [13]; [17] -29% | [13]; at 50.0 µM 63.5% | [14]; at 1.2 µM 8% | [14]; at 3.7 µM 6% | [14]; at 11.0 µM 27%
active: [1]; at 100.0 µM 96% | [2]; at 100.0 µM 89% | [3]; at 33.0 µM 80% | [3]; at 100.0 µM 94% | [15]; at 50.0 µM 76.3% | [15]; at 100.0 µM 95% | [5]; at 33.0 µM 70% | [5]; at 100.0 µM 96% | [6]; at 100.0 µM 94% | [8]; at 100.0 µM 91% | [9]; at 33.0 µM 81% | [9]; [18] 80% | [9]; at 100.0 µM 97% | [10]; at 100.0 µM 93% | [11]; at 33.0 µM 84% | [11]; at 100.0 µM 97% | [12]; at 33.0 µM 87% | [12]; at 100.0 µM 97% | [13]; [18] 83% | [14]; at 33.0 µM 81% | [14]; at 100.0 µM 94%
